Reference: PubChem BioAssay AID720554 (ICCB-Longwood Screening Facility, Harvard Medical School, 2013)
Among all 12,000 compounds or so, about 45 (0.4%) were called active. No stated cut-off is given here; in the data, active means inhibition mostly above about 83% (no sharp cut-off); inactive means mostly below about 52%. The list comes from a sample in which actives are over-represented; it also holds similar structures and randomly drawn compounds.

How the values were obtained:
[1] = BmaI1 acyl-homoserine lactone synthase inhibition – biochemical, fluorescence intensity, with counterscreen (AID 720554); details: BmaI1 enzyme assay, measured here: counterscreen fluorescence % control, concentration not given here
[2] = test system: acyl-homoserine lactone synthase BmaI1 (Burkholderia mallei ATCC 23344); test: as above; details: BmaI1 enzyme assay, stronger effect = higher value, concentration not given here

Row | Compound | inhibition [1] [%] | inhibition [2]
1 | O=C1c2ccccc2S(=O)(=O)N1Cc1cc(=O)[nH]c(=O)[nH]1 | -2.5 | -1% (inactive)
2 | CCOC(=O)c1c(N)sn(-c2ccccc2)c1=S | 14.5 | 17% (inactive)
3 | COc1cc(C(=O)CSc2cccc[n+]2[O-])cc(OC)c1OC | 6.5 | 87% (active)
4 | CCCn1c(SCCCC(=O)c2cccs2)n[nH]c1=O | -0.5 | 5.5% (inactive)
5 | Cc1noc(C)c1COc1ccc(C(=O)OCC(N)=O)cc1 | 3 | 14% (inactive)
6 | O=C1N=c2ccccc2=C1c1sc(N2CCCCC2)nc1O | 8.5 | 91.5% (active)
7 | NS(=O)(=O)c1cc(C(=O)O)cs1 | -4.5 | 3% (inactive)
8 | Cc1cc(C)nc(SC2=C(N3CCC(C)CC3)C(=O)N(Cc3ccccc3)C2=O)n1 | 4.5 | 14% (inactive)
9 | COc1ccc2c(Cl)c(-c3nnc4n3CCC4)sc2c1 | -3.5 | 6.5% (inactive)
10 | CNC(=O)c1sc(CN2C(=O)c3ccccc3S2(=O)=O)nc1C | -7 | 91% (active)
11 | NC(=O)C1CCN(Cc2cc(=O)oc3cc(O)ccc23)CC1 | -4.5 | 5.5% (inactive)
12 | COC(=O)c1cnc(N)s1 | 5 | 17% (inactive)
13 | CC(C)NC(=S)NNc1ccccc1C(F)(F)F | -31 | 14% (inactive)
14 | COc1ccccc1NC(=O)c1ccc(NC(=O)COC(=O)C2CCCO2)cc1 (stereo not drawn) | -4.5 | -1.5% (inactive)
15 | CN(C(=O)c1ccco1)C1(c2ccccc2Cl)CCCCC1=O (stereo not drawn) | 5.5 | 9.5% (inactive)
16 | FC(F)Oc1ccc(NC(=S)NC2CCCC2)cc1 | -10.5 | -12.5% (inactive)
17 | Cc1ccc(C(=O)OCC(=O)Nc2ccc(N(C)C)cc2)c(C)c1 | -7.5 | 24.5% (inactive)
18 | O=C(OC(c1ccccc1)c1ccccc1)c1ccncc1 | 14 | 14% (inactive)
19 | Cc1csc(C(C#N)C(=O)CSc2ccc3c(c2)OCCO3)n1 (stereo not drawn) | 0 | 16% (inactive)
20 | CCC(=O)Nc1ccc(C(=O)CN2C(=O)NC3(CCCc4ccccc43)C2=O)cc1 (stereo not drawn) | 16 | 14.5% (inactive)
21 | Sc1ccc2c(c1)OCCCO2 | 3.5 | 38% (inactive)
22 | S=c1[nH]c(-c2ccccc2)cn1/N=C/c1ccc2c(c1)OCCO2 | 41.5 | 94% (inactive)
23 | CCCn1c(CCC(=O)N(C)c2ccccc2)nc2cc(S(=O)(=O)N3CCCC3)ccc21 | -2.5 | 37% (inactive)

Row | Compound | inhibition [1] [%] | inhibition [2]
24 | CC(C)Sc1nc2ccccc2n1CN1CCN(c2ccccn2)CC1 | 3 | 9% (inactive)
25 | COC(=O)COc1ccc2ccc(=O)oc2c1 | -9.5 | -8% (inactive)
26 | Cc1cc(C)nc(SCC(=O)OCCN2C(=O)c3ccccc3C2=O)n1 | 9.5 | 18% (inactive)
27 | CCn1c(C)nc2cc(C#N)ccc21 | 6 | 8% (inactive)
28 | CC(=O)NCc1ccc(-c2csc(N)n2)o1 | 17.5 | 92.5% (active)
29 | COc1cc(OC)c(OC)cc1CNC(=O)CCc1c(C)noc1C | 0 | 11% (inactive)
30 | Cc1ccccc1N1C(=O)Cc2ccccc2C1=O | 2 | 16.5% (inactive)
31 | CC(=O)Nc1ccc(/C=N/N2C(=O)c3ccccc3C2=O)cc1 | 14.5 | 13% (inactive)
32 | CCOc1ccccc1NC(=O)CSc1nc(O)cc(=O)n1C1CCCC1 | 5.5 | 7.5% (inactive)
33 | COc1ccc(C(=O)Nc2nccs2)c(F)c1 | 6.5 | 9.5% (inactive)
34 | COc1cccc(-n2c(SC3CCOC3=O)nc3ccccc3c2=O)c1 (stereo not drawn) | 13.5 | 14.5% (inactive)
35 | CC1Cc2ccccc2N1CC(=O)NCc1ccc2c(c1)OCO2 (stereo not drawn) | -28 | 48% (inactive)
36 | COc1ccc2c(CN3CC=C(c4ccccc4)CC3)cc(=O)oc2c1 | 8 | 4.5% (inactive)
37 | Cc1ccc(-c2csc(NC(=O)C3(c4ccccc4)CC3)n2)s1 | 20 | 20% (inactive)
38 | Cc1ccc(Cn2c(=S)[nH]c3ccccc32)cc1 | 3 | 97% (active)
39 | COC(=O)c1c(C)oc(C)c(C(=O)OC)c1=O | 2.5 | 1.5% (inactive)
40 | Oc1ccc(/C=N/n2c(-c3ccco3)csc2=Nc2ccc(F)cc2F)c(O)c1 | 19 | 34% (inactive)
41 | Cn1c(Cc2cccs2)nnc1SCC(=O)N1CCNC1=O | 2.5 | 15% (inactive)
42 | CN(C)S(=O)(=O)c1cccc(-c2nnc3n2N=C(c2cccs2)CS3)c1 | -1 | 87.5% (active)
43 | COc1ccccc1NC1CC(=O)N(c2cccc(Cl)c2)C1=O (stereo not drawn) | 10.5 | 17.5% (inactive)
44 | Cc1cc(C(=O)CSc2ccccn2)c(C)n1Cc1cccs1 | 12 | 16% (inactive)
45 | FC(F)n1c(=S)[nH]c2ccccc21 | 0.5 | 13.5% (inactive)
46 | O=C(O)c1sc2sccc2c1Cl | -1.5 | 8.5% (inactive)

Row | Compound | inhibition [1] [%] | inhibition [2]
47 | O=C1CCc2ccccc2N1 | -5 | -11% (inactive)
48 | N[C@@H](C(=O)N[C@@H]1C(=O)N2C(C(=O)O)=C(CSc3cn[nH]n3)CS[C@H]12)c1ccc(O)cc1 (tested in a mixture with another compound) | 6 | 93% (active)
49 | Cn1c(-c2ccco2)n[nH]c1=S | 80 | 96.5% (inactive)
50 | CS(=O)(=O)CCC1NC(=O)NC1=O (stereo not drawn) | 2.5 | 10.5% (inactive)
51 | Cc1cc(C(=O)Cn2cc(C(F)(F)F)ccc2=O)c(C)n1Cc1ccco1 | 1 | 3% (inactive)
52 | Nn1c(NNC(=O)c2ccccc2)nnc(-c2cccs2)c1=O | 11.5 | 92% (active)
53 | CN(CC(=O)Nc1ccc(Cl)cc1)C(=O)c1ccc(OC(F)F)cc1 | 17 | 13% (inactive)
54 | O=C(CN1CCN(S(=O)(=O)Cc2ccccc2)CC1)Nc1ccc2[nH]c(=O)[nH]c2c1 | 15.5 | 35.5% (inactive)
55 | CN(C)Cc1ccccc1C#N | 1 | -3.5% (inactive)
56 | CCCCN1C(=O)CC(C(=O)O)C1c1ccc(OC)cc1 (stereo not drawn) | 3 | -3.5% (inactive)
57 | N/C(Cc1nc2ccccc2[nH]1)=N\O | 2 | 24% (inactive)
58 | N#Cc1ccccc1NC(=O)CN1CCNC(=O)C1 | 5 | 6% (inactive)
59 | COc1ccccc1C(=O)NC(=O)CSc1cccc[n+]1[O-] | 10 | 16.5% (inactive)
60 | COC(=O)C1=NC=CN2CCS(=O)(=O)N=C12 | 9.5 | 7% (inactive)
61 | Cc1sc2c(c1C)C1=NS(=O)(=O)CCN1C=N2 | 10 | 88.5% (active)
62 | CN1/C(=C\C=N\NC(=O)c2cccnc2)C(C)(C)c2ccccc21 | 7 | 43% (inactive)
63 | Cc1csc(SCC(=O)c2ccc(S(=O)(=O)N3CCCCC3)cc2)n1 | 21.5 | 58.5% (inactive)
64 | COC(=O)c1ccc(C(c2cc3c(cc2O)OCO3)N2CCN(c3ccccc3)CC2)cc1 (stereo not drawn) | 24 | 83% (active)
65 | Cc1cc(=O)[nH]c(NNC(=S)Nc2ccc(S(=O)(=O)N3CCOCC3)cc2)n1 | 10 | 72% (inactive)
66 | FC(F)(F)c1nc(NNC(=S)NCC2CCCO2)c2ccccc2n1 (stereo not drawn) | 25 | 100% (active)
67 | COC(=O)c1c(C)[nH]c(=O)[nH]c1=S | 1.5 | -6.5% (inactive)
68 | Cc1nc(N2CCCCC2)sc1C1Sc2ccccc2NC1=O (stereo not drawn) | -5 | -2.5% (inactive)
69 | CCOC(=O)C1CCN(C(C)C(=O)Nc2ccc(C(C)C)cc2)CC1 (stereo not drawn) | 3 | 9.5% (inactive)

Row | Compound | inhibition [1] [%] | inhibition [2]
70 | COP1(=S)/C(=C2/N(C)c3ccccc3C2(C)C)C=NN1C (stereo not drawn) | 6 | 88% (active)
71 | Cc1ccc(NNC(=S)NCC2CCCO2)c(C)c1 (stereo not drawn) | 6.5 | 10% (inactive)
72 | Cc1cc(C)nc(SC2=C(Nc3ccc(O)cc3)C(=O)N(Cc3ccccc3)C2=O)n1 | 26.5 | 86.5% (active)
73 | O=S1(=O)CCN2C=CSC2=N1 | 11.5 | 17% (inactive)
74 | O=c1[nH]nc(-c2ccco2)o1 | -7 | 96% (active)
75 | CCN(CC)S(=O)(=O)c1ccc2c(c1)nc(CCC(=O)N1CCN(c3ccccc3)CC1)n2CC | 10.5 | 17% (inactive)
76 | Cc1csc(Cc2nc3ccccc3n2C)n1 | 8 | 16% (inactive)
77 | CN1/C(=C2\C=NN(C)P2(=O)Nc2ccccc2)C(C)(C)c2ccccc21 (stereo not drawn) | 5 | 14.5% (inactive)
78 | FC(F)(F)c1cnc(NNC(=S)NCC2CCCO2)c(Cl)c1 (stereo not drawn) | -1 | 51.5% (inactive)
79 | C[C@@H](C(=O)N1CCSC1=NCc1ccccc1)N1C(=O)C2CC=CCC2C1=O (stereo partly drawn) | 4 | 8.5% (inactive)
80 | CN1CCN(C(c2ccccn2)c2c(-c3ccccc3)n(O)c3ccccc23)CC1 (stereo not drawn) | 17 | 105% (active)
81 | N#CCC(=O)Nc1ccc(C(=O)NCc2ccccc2)cc1 | 21.5 | 29.5% (inactive)
82 | CN(C)S(=O)(=O)c1cccc(-c2nnc3n2CCCCC3)c1 | -2 | -4.5% (inactive)
83 | COc1ccc(OCC(=O)N2CC(C)CC(C)C2)cc1 (stereo not drawn) | -8 | 7% (inactive)
84 | O=C(CCc1nc2ccccc2c(=O)[nH]1)Nc1ccccc1C(=O)NC1CC1 | 5.5 | 13.5% (inactive)
85 | COc1ccc(Cc2nnc3n2N=C(c2ccc(CNC(C)=O)o2)CS3)cc1 | 6 | 15.5% (inactive)
86 | CN1/C(=C\C=Nc2ccccc2N)C(C)(C)c2ccccc21 | -25 | -9% (inactive)
87 | O=C(Nc1ccc(N2CCCCCC2)cc1)c1ccncc1 | 26.5 | 62% (inactive)
88 | Cn1cccc1C(=O)Nc1ccc2c(c1)nc1n2CCCCC1 | 27 | 18% (inactive)
89 | O=C1Cc2ccccc2C(=O)N1 | 7 | 99.5% (active)
